Each compound was assayed against Voltage-gated potassium channel subunit beta-2 (Rattus norvegicus) (UniProt P62483) (assay: KvBeta enzyme negative modulators, primary screen, biochemical, NADPH fluorescence (AID 622;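 also: slope of raw intensity against log time taken from 70 to 1610 s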)). Conditions: recombinant KvBeta, 4-cyanobenzaldehyde reduction, at 10 µM, hits give high values.
Chain of Voltage-gated potassium channel subunit beta-2 (Rattus norvegicus) (P62483 whole entry, looked up): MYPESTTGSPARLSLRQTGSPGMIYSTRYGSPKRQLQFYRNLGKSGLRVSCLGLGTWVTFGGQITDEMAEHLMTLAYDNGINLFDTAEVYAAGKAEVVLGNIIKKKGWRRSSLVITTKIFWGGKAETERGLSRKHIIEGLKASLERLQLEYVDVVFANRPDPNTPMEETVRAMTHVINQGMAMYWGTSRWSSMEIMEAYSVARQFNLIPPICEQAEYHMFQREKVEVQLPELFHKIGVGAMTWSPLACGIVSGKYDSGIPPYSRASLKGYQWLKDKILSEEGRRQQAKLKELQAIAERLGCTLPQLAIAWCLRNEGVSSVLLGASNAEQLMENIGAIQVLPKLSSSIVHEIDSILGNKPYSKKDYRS

Fluorescence slope, inactive:
CCCCCn1c(CN2CCN(C(=O)c3ccco3)CC2)nc2c1c(=O)n(C)c(=O)n2C -0.57
Cc1cc(C(=O)COC(=O)C2COc3ccccc3O2)c(C)n1CC1CCCO1 (stereo not given) -0.373
COC(=O)Oc1c(Br)c(=O)oc2ccccc12 -0.443
CCOC(=O)CN1CC23C=CC(O2)C(C(=O)Nc2ccc(OCC)cc2)C3C1=O (stereo not given) -0.517
O=C(Cn1cc2c(n1)CCCC2)NCCc1ccccc1 -0.428
CCCC1(C(=O)OCC)NC(c2ccc(N(C)C)cc2)C2C(=O)N(c3ccc(F)cc3)C(=O)C21 (stereo not given) -0.398
COC(=O)c1ccc(NC(=O)CN2CCCC2)cc1 -0.514
C=CCc1ccccc1OCCCCN1CCCC1 -0.497
O=C(NCc1ccc2c(c1)OCO2)c1ccccn1 -0.375
O=C(CSc1nnc(NC(=O)C2CCC2)s1)NC1CC1 -0.313
CCOC(=O)Cc1nnc2c(Nc3ccc(C)cc3)nc3nonc3n12 -0.612
COc1ccc(C(=O)NCC(=O)NC2=NCCS2)cc1 -0.591
Cc1nc(NC(=O)c2ccccc2)sc1-c1csc(NCc2ccco2)n1 -0.185
COc1ccccc1-c1nnc(SCC(=O)NC2CCCCC2)o1 -0.56
O=C(CSc1nnnn1-c1ccc(Cl)cc1)NC(=O)Nc1ccc2c(c1)OCCO2 -0.429
O=C(CCC(=O)c1cccs1)NCc1ccccc1 -0.622
Cn1c(=O)oc2cc(S(=O)(=O)N3CCN(c4ccccn4)CC3)ccc21 -0.577
CC(=O)c1ccccc1Oc1nc(CN2CCOCC2)nc2scc(-c3cccs3)c12 -0.478
Cc1ccc(NC(=O)CCC(=O)O)cc1F -0.508
Cc1c(C#N)c2ncnc(-c3ccccc3)c2n1-c1ccccc1 -0.448
O=C(c1ccc(CSCc2ccccc2F)o1)N1CCN(c2ccc(N3CCOCC3)nn2)CC1 -0.435
COc1ccc(N2CCN(C(=O)c3c(-c4ccccc4)noc3C)CC2)cc1 -0.578
Cn1c(=O)[nH]c(=O)c2c1nc(N1CCNCC1)n2CCOc1ccccc1 -0.513
CC1CCCCN1CCNS(=O)(=O)c1ccc2c(c1)oc(=O)n2C (stereo not given) -0.424
CN1CCN(Cc2nc3c(c(=O)[nH]c(=O)n3C)n2CCc2ccccc2)CC1 -0.436
O=C(c1ccco1)N1CCN(C(=O)c2sccc2-c2ccccc2)CC1 -0.581
CC(C)CN(C(=O)c1ccc(=O)n(C)n1)c1nc2ccccc2s1 -0.332
CCOC(=O)N1CCC(NC(=O)CN2C(=O)CCSc3ccccc32)CC1 -0.515
CCOc1ccc(NC(=O)CN2C(=O)C3CCCN3C2=O)cc1 (stereo not given) -0.572
COc1ccc(-c2ccc(-c3noc(-c4ccccc4OC)n3)c(OC)n2)cc1 -0.0455
Cc1ccc(S(=O)(=O)N2CCN(CCO)CC2)cc1-c1nnc2c3ccccc3c(C)nn12 -0.609
CN(C)c1ccc(NC(=O)c2cc3c(=O)n4ccccc4nc3n2C)cc1 -0.572
Cc1cc(NC(=O)c2cccc(S(=O)(=O)N3CC(c4ccccc4)CC3=O)c2)no1 (stereo not given) -0.562
CN(CCc1ccccn1)C(=O)CCNC(=O)Cn1cnc2ccccc2c1=O -0.611
Cc1onc(-c2c(Cl)cccc2Cl)c1C(=O)NCC1CCCO1 (stereo not given) -0.519
CCOC(=O)C1(c2ccccc2)NC(c2ccc(N(C)C)cc2)C2C(=O)N(C)C(=O)C21 (stereo not given) -0.31
COc1ccc(C2C(C(=O)Nc3cccnc3)=C(C)Nc3nc(-c4cccs4)nn32)cc1OC (stereo not given) -0.593
CN(C)S(=O)(=O)Nc1ccc(Br)cc1F -0.439
CNC(=O)c1ccsc1NC(=O)CN1C(=O)CCC1=O -0.451
CC(C)C(NC(=O)OCc1ccccc1)C(=O)OCC(=O)NCc1ccco1 (stereo not given) -0.366

Each compound was assayed against Voltage-gated potassium channel subunit beta-2 (Rattus norvegicus) (UniProt P62483) (assay: KvBeta positive modulators, primary screen, biochemical, NADPH fluorescence (AID 623;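 active = NADPH fluorescence slope more negative than the mean of all samples by about 3 SD, 99.7% confidence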;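 also: fluorescence intensity change per second fitted from 20 to 320 s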)). Conditions: Recombinant KvBeta, NADPH fluorescence decrease slope, 10 min; at 10 µM; hits give low values.

NADPH fluorescence slope, inactive:
CCCCCn1c(CN2CCN(C(=O)c3ccco3)CC2)nc2c1c(=O)n(C)c(=O)n2C -5.2e-05
Cc1cc(C(=O)COC(=O)C2COc3ccccc3O2)c(C)n1CC1CCCO1 (stereo not given) -4.2e-05
COC(=O)Oc1c(Br)c(=O)oc2ccccc12 -3.2e-05
CCOC(=O)CN1CC23C=CC(O2)C(C(=O)Nc2ccc(OCC)cc2)C3C1=O (stereo not given) -1.3e-05
O=C(Cn1cc2c(n1)CCCC2)NCCc1ccccc1 -2.6e-05
CCCC1(C(=O)OCC)NC(c2ccc(N(C)C)cc2)C2C(=O)N(c3ccc(F)cc3)C(=O)C21 (stereo not given) 1e-06
COC(=O)c1ccc(NC(=O)CN2CCCC2)cc1 -6.2e-05
C=CCc1ccccc1OCCCCN1CCCC1 -3.1e-05
O=C(NCc1ccc2c(c1)OCO2)c1ccccn1 4.1e-05
O=C(CSc1nnc(NC(=O)C2CCC2)s1)NC1CC1 -4.2e-05
CCOC(=O)Cc1nnc2c(Nc3ccc(C)cc3)nc3nonc3n12 -1.4e-05
COc1ccc(C(=O)NCC(=O)NC2=NCCS2)cc1 -5.5e-05
Cc1nc(NC(=O)c2ccccc2)sc1-c1csc(NCc2ccco2)n1 -1.9e-05
COc1ccccc1-c1nnc(SCC(=O)NC2CCCCC2)o1 5e-05
O=C(CSc1nnnn1-c1ccc(Cl)cc1)NC(=O)Nc1ccc2c(c1)OCCO2 -3.6e-05
O=C(CCC(=O)c1cccs1)NCc1ccccc1 -5.1e-06
Cn1c(=O)oc2cc(S(=O)(=O)N3CCN(c4ccccn4)CC3)ccc21 -4.3e-05
CC(=O)c1ccccc1Oc1nc(CN2CCOCC2)nc2scc(-c3cccs3)c12 -1.8e-05
Cc1ccc(NC(=O)CCC(=O)O)cc1F -7.1e-05
Cc1c(C#N)c2ncnc(-c3ccccc3)c2n1-c1ccccc1 -0.000103
O=C(c1ccc(CSCc2ccccc2F)o1)N1CCN(c2ccc(N3CCOCC3)nn2)CC1 -1.8e-06
COc1ccc(N2CCN(C(=O)c3c(-c4ccccc4)noc3C)CC2)cc1 -3.3e-05
Cn1c(=O)[nH]c(=O)c2c1nc(N1CCNCC1)n2CCOc1ccccc1 4.4e-05
CC1CCCCN1CCNS(=O)(=O)c1ccc2c(c1)oc(=O)n2C (stereo not given) -6.8e-05
CN1CCN(Cc2nc3c(c(=O)[nH]c(=O)n3C)n2CCc2ccccc2)CC1 -1.6e-05
O=C(c1ccco1)N1CCN(C(=O)c2sccc2-c2ccccc2)CC1 2.3e-06
CC(C)CN(C(=O)c1ccc(=O)n(C)n1)c1nc2ccccc2s1 -7.5e-05
CCOC(=O)N1CCC(NC(=O)CN2C(=O)CCSc3ccccc32)CC1 -3.1e-05
CCOc1ccc(NC(=O)CN2C(=O)C3CCCN3C2=O)cc1 (stereo not given) 1.4e-05
COc1ccc(-c2ccc(-c3noc(-c4ccccc4OC)n3)c(OC)n2)cc1 -3.2e-06
Cc1ccc(S(=O)(=O)N2CCN(CCO)CC2)cc1-c1nnc2c3ccccc3c(C)nn12 -1.7e-05
CN(C)c1ccc(NC(=O)c2cc3c(=O)n4ccccc4nc3n2C)cc1 -3.5e-05
Cc1cc(NC(=O)c2cccc(S(=O)(=O)N3CC(c4ccccc4)CC3=O)c2)no1 (stereo not given) -5.1e-05
CN(CCc1ccccn1)C(=O)CCNC(=O)Cn1cnc2ccccc2c1=O 1.1e-05
Cc1onc(-c2c(Cl)cccc2Cl)c1C(=O)NCC1CCCO1 (stereo not given) 1.7e-05
CCOC(=O)C1(c2ccccc2)NC(c2ccc(N(C)C)cc2)C2C(=O)N(C)C(=O)C21 (stereo not given) -6.3e-05
COc1ccc(C2C(C(=O)Nc3cccnc3)=C(C)Nc3nc(-c4cccs4)nn32)cc1OC (stereo not given) -4.3e-05
CN(C)S(=O)(=O)Nc1ccc(Br)cc1F -8.8e-06
CNC(=O)c1ccsc1NC(=O)CN1C(=O)CCC1=O -5.2e-05
CC(C)C(NC(=O)OCc1ccccc1)C(=O)OCC(=O)NCc1ccco1 (stereo not given) 2.2e-05

— PubChem BioAssay
